These results are taken from PubChem BioAssay.

SMILES strings stand for the structures. A number with no mark means an inactive call. For part of these data: Entries with a potency or affinity are not part of this list. Active and inactive are the calls of the source. Unless noted, no rule for the calls is given here.

A short description of test [1]: antimalarial activity against Dd2 strain (AID 2302;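 active = growth inhibition above 50% at the single 2 µM test dose, taken to imply half-maximal potency below 2 µM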;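 also: 0% = DMSO untreated growth and 100% = chloroquine plus artemisinin killed control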). As to conditions: P. falciparum Dd2 in RBCs, LDH growth readout, 72 h; at 2 µM; active compounds read high.
Test [2] can be described thus: human hepatoma cell viability loss – ATP luminescence, cytotoxicity control for P. falciparum antimalarial project, primary screen (AID 2303;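 active = inhibition above 50%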;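 also: 0% = DMSO wells and 100% = digitonin-killed cells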). As to conditions: HepG2 viability, 24-48 h, at 10 µM, active compounds read high.
Test [3] deals with L-lactate dehydrogenase (Plasmodium falciparum (isolate CDC / Honduras)) (UniProt Q27743). The experiment in a line: PfLDH activity inhibition – cell lysate, 3D7 strain, counter-screen for P. falciparum growth inhibition project (AID 2304).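 Also: 0% = vehicle and 100% = reference inhibitor.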 Conditions: P. falciparum 3D7 crude extract, LDH APAD/NBT absorbance; at 2 µM; active compounds read high.
The nature of test [4]: inhibition of 3D7 malaria parasite growth – strain 3D7 (AID 2306).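 Also: 0% = DMSO wells and 100% = chloroquine plus artemisinin control wells.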 As to conditions: P. falciparum 3D7 erythrocytic growth, LDH absorbance, 72 h; at 2 µM; active compounds read high.
Test [5] deals with Calcium-dependent protein kinase 1 (Plasmodium falciparum (isolate 3D7)) (UniProt P62344). The experiment in a line: PfCDPK1 kinase inhibitors, biochemical, TCAMS library (AID 1159585; cut-off not given, nearly all actives have IC50 up to about 0.98 µM;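 also: inhibitors leave more ATP so luminescence rises with inhibition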). Conditions: recombinant PfCDPK1, Kinase-Glo ATP depletion luminescence.
Test [6] has as its target Plasmodium falciparum protein kinase 6 (PK6, PF3D7_1337100) (UniProt Q8IDW1). The experiment in a line: PfPK6 kinase inhibitors, biochemical, TCAMS library (AID 1159586). Conditions: recombinant PfPK6, Kinase-Glo ATP depletion luminescence. (In Kinase-Glo more light means more ATP remaining.)
For test [7], the target named is Protein kinase 7 (PK7), Plasmodium falciparum 3D7 (PF3D7_0213400) (UniProt Q7YTF7). The experiment in a line: inhibition of Plasmodium PK7 catalytic activity – biochemical, TCAMS antimalarial set, Kinase-Glo luminescence (AID 1159587). As to conditions: recombinant PfPK7, Kinase-Glo ATP depletion luminescence.
Test [8] concerns the target Calcium-dependent protein kinase 4 (Plasmodium falciparum (isolate 3D7)) (UniProt Q8IBS5). The experiment in a line: PfCDPK4 kinase inhibitors, biochemical, TCAMS library (AID 1159588; cut-off not given, nearly all actives have IC50 up to about 0.91 µM). As to conditions: recombinant PfCDPK4, Kinase-Glo ATP depletion luminescence.

Chain of Calcium-dependent protein kinase 4 (Plasmodium falciparum (isolate 3D7)) (Q8IBS5 whole entry, looked up): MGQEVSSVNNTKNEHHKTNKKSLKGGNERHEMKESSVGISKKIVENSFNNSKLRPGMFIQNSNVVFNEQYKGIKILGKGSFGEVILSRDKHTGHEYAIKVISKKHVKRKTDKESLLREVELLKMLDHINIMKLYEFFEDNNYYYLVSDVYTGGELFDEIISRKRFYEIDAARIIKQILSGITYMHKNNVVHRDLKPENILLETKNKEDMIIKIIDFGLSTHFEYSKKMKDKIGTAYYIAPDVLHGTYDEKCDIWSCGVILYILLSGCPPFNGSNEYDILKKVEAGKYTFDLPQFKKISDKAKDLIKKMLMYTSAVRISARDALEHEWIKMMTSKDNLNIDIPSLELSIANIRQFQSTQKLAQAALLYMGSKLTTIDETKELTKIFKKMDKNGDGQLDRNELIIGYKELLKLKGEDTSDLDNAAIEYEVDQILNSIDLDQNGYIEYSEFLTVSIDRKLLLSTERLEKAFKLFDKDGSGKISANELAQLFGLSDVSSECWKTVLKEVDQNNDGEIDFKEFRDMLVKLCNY
Chain of Protein kinase 7 (PK7), Plasmodium falciparum 3D7 (PF3D7_0213400) (Q7YTF7 1-343): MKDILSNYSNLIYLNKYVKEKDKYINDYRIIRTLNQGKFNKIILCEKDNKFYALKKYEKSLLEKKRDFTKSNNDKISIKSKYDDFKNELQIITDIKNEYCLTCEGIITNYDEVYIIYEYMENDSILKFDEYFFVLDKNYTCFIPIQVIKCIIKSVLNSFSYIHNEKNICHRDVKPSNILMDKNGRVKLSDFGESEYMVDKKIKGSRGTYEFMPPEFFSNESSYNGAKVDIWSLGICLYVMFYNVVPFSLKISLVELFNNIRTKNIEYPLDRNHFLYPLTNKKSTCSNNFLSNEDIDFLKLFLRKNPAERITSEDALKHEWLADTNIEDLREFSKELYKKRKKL
Chain of Plasmodium falciparum protein kinase 6 (PK6, PF3D7_1337100) (Q8IDW1 1-305): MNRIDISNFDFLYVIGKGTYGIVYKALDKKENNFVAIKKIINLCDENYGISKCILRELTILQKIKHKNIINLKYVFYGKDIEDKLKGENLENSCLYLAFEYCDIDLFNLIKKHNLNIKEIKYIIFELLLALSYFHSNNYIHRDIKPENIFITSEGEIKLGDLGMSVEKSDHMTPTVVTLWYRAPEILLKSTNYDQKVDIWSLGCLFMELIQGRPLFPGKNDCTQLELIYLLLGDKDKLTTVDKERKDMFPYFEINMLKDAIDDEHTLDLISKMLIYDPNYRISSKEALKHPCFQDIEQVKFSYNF
Chain of Calcium-dependent protein kinase 1 (Plasmodium falciparum (isolate 3D7)) (P62344 whole entry, looked up): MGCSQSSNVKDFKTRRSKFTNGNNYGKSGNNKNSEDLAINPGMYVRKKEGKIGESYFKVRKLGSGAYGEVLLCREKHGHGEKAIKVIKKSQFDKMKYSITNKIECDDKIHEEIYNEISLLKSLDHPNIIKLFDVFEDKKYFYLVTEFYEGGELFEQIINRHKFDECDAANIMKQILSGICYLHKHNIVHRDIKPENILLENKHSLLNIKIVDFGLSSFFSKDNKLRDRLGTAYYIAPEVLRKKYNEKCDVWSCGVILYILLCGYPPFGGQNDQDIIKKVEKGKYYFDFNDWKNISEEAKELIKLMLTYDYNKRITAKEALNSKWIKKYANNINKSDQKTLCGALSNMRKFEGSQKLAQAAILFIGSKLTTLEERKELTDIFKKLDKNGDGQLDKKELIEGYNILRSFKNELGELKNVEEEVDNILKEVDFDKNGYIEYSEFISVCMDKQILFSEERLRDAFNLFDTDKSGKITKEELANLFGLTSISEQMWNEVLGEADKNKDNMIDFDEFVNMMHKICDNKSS
Chain of L-lactate dehydrogenase (Plasmodium falciparum (isolate CDC / Honduras)) (Q27743 whole entry, looked up): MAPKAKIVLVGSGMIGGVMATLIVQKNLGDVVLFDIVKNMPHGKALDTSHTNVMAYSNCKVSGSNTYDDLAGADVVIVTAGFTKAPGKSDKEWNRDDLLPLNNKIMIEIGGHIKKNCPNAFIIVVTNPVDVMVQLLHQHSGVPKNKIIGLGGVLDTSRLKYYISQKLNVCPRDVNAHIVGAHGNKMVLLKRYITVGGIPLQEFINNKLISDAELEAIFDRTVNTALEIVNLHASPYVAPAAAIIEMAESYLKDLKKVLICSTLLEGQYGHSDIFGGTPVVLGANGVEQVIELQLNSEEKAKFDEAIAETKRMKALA

`CCCNc1nc(NCc2c(C)cccc2C)nc(NC(C)(C)C)n1`: the growth inhibition in test [1] is 89% (active); in test [4], 91% (active). In addition, the inhibition – broadly, the change of the read-out against control, counted positive when it falls – is 15% in test [2] and 2% in test [3]. Besides, the outcome in test [5], in test [6], in test [7] and in test [8] was inactive.

As for `O=S(=O)(Nc1ccc(CCN2CCCCC2CCN2CCCC2)cc1)c1ccc(-c2ccccc2)cc1` (stereo not drawn), the growth inhibition in test [1] is 18%; in test [4], 98% (active). Besides, the inhibition in test [2] is 18%; in test [3], -1%. The outcome in test [5], in test [6], in test [7] and in test [8] was inactive.

With `CC(C)(C)Nc1nc(Nc2cccc([N+](=O)[O-])c2)nc(-n2ccnc2)n1`, the growth inhibition in test [1] is 41%; in test [4] it was 98% (active). The inhibition is 10% in test [2] and -9% in test [3]. Further, the outcome in test [5], in test [6], in test [7] and in test [8] was inactive.

As to `CCOc1ccc(/C=C/C(=O)Nc2cccc3c2CCN(C)C3)cc1`, the values for the growth inhibition in test [1] and in test [4] were 3% and 92% (active), respectively. Also, the inhibition in test [2] was -2%; in test [3], 0%. Further, the result in test [5], in test [6], in test [7] and in test [8] was inactive.

With `CN1CCCN(Cc2ccc(-c3cccc(NC(=O)c4cccc(C#N)c4)c3)cc2)CC1`, the results for the growth inhibition in test [1] and in test [4] were 64% (active) and 101% (active), respectively. The inhibition was 17% in test [2] and -2% in test [3]. Besides, the result in test [5], in test [6], in test [7] and in test [8] was inactive.

In the case of `NC(N)=NN=Cc1cc2ccccc2c2ccccc12`, the growth inhibition was 63% (active) in test [1] and 100% (active) in test [4]. Also, the inhibition in test [2] is 25%; in test [3], 4%. Besides, the result in test [5], in test [6], in test [7] and in test [8] was inactive.

On to `CC(C)COc1ccc(Cl)cc1Cc1ccc(-c2nc3c(F)cccc3[nH]2)o1`, for which the growth inhibition in test [1] is 47%; in test [4], 98% (active). The figures for the inhibition in test [2] and in test [3] were 15% and -1%, respectively. In addition, the outcome in test [5], in test [6], in test [7] and in test [8] was inactive.

As for `CC(C#N)Cc1ccc(-c2cnc(N)c3cc(-c4ccnc(N)n4)ccc23)cc1` (stereo not drawn), the growth inhibition in test [1] was 62% (active); in test [4], 96% (active). The inhibition was 56% (active) in test [2] and 0% in test [3]. In addition, the outcome in test [5], in test [6], in test [7] and in test [8] was inactive.

On to `O=S(=O)(Nc1cccc(CCN2CCC(N3CCCCC3)CC2)c1)c1cccc(C(F)(F)F)c1`, for which the figures for the growth inhibition in test [1] and in test [4] were 13% and 101% (active), respectively. The inhibition in test [2] is 25%; in test [3] it was -1%. Moreover, the result in test [5], in test [6], in test [7] and in test [8] was inactive.

Take `CC(C)Cn1ncc2c3c(N)nc(N)nc3ccc21`: the growth inhibition is 73% (active) in test [1] and 94% (active) in test [4]. In addition, the inhibition was 63% (active) in test [2] and 1% in test [3]. The outcome in test [5], in test [6], in test [7] and in test [8] was inactive.

Take `COCCn1c(SC(C)C(=O)Nc2cc(C(F)(F)F)ccc2Cl)nc2ccccc2c1=O` (stereo not drawn): the growth inhibition in test [1] is 95% (active); in test [4] it was 97% (active). For the same molecule, the inhibition in test [2] was 8%; in test [3] it was 4%. The outcome in test [5], in test [6], in test [7] and in test [8] was inactive.

For the molecule `COc1ccc2nccc([C@@H](O)CN3CCC(NCc4cn5cc(F)ccc5n4)CC3)c2c1`, the figures for the growth inhibition in test [1] and in test [4] were 5% and 96% (active), respectively. For the same molecule, the inhibition in test [2] was 19%; in test [3], -5%. Besides, the result in test [5], in test [6], in test [7] and in test [8] was inactive.

Turning to `COc1ccc(N2CCc3c(-c4cccc5cnccc45)cc(C)nc32)c(C)c1`, the growth inhibition in test [1] is -12%; in test [4], 96% (active). In addition, the inhibition in test [2] was 20%; in test [3], 0%. The result in test [5], in test [6], in test [7] and in test [8] was inactive.

With `CCOc1ccccc1CCNC(C)Cc1ccc(C(=O)Nc2ccc(CC(C)NCCc3cccc(Cl)c3)cc2)cc1` (stereo not drawn), the growth inhibition in test [1] is 59% (active); in test [4] it was 97% (active). Moreover, the inhibition in test [2] was 100% (active); in test [3], -3%. Besides, the outcome in test [5], in test [6], in test [7] and in test [8] was inactive.

Take `Cc1cc(NN=Cc2cccc(F)c2)c2cccc(C)c2n1`: the growth inhibition is 53% (active) in test [1] and 100% (active) in test [4]. Also, the inhibition in test [2] is 14%; in test [3] it was 5%. Also, the outcome in test [5], in test [6], in test [7] and in test [8] was inactive.

For the molecule `CC(C)Cc1nc(N)nc(N)c1-c1ccc(Cl)cc1`, the growth inhibition in test [1] is 3%; in test [4], 96% (active). Besides, the inhibition is 5% in test [2] and 6% in test [3]. The outcome in test [5], in test [6], in test [7] and in test [8] was inactive.

For `N#Cc1ccc(C=NNc2nc3ccccc3[nH]2)cc1`, the growth inhibition in test [1] is 71% (active); in test [4] it was 101% (active). For the same molecule, the inhibition in test [2] is -4%; in test [3] it was 3%. The outcome in test [5], in test [6], in test [7] and in test [8] was inactive.

In the case of `Cc1ccc(Nc2ccnc3cc(-c4nccs4)ccc23)cc1C(O)c1ccccc1` (stereo not drawn), the growth inhibition is 83% (active) in test [1] and 85% (active) in test [4]. In addition, the inhibition in test [2] is 23%; in test [3], -8%. Besides, the result in test [5], in test [6], in test [7] and in test [8] was inactive.

With `CS(=O)(=O)c1cccc(-c2cnc(N)c3cc(-c4ccc(F)cc4)ccc23)c1`, the growth inhibition is 33% in test [1] and 91% (active) in test [4]. Besides, the inhibition in test [2] was 28%; in test [3] it was 4%. Also, the outcome in test [5], in test [6], in test [7] and in test [8] was inactive.

Consider `COc1cccc(C2CCCN(CCCCNC(=O)c3ccc(NC(=O)c4ccc(Cl)cc4)cc3)C2)c1` (stereo not drawn), for which the growth inhibition in test [1] is 6%; in test [4], 95% (active). The inhibition in test [2] was 24%; in test [3] it was -2%. Also, the result in test [5], in test [6], in test [7] and in test [8] was inactive.

`OCCn1c(CNCCCNc2nc3ccccc3[nH]2)cc2c(Cl)cc(Cl)cc21`: the growth inhibition in test [1] is 0%; in test [4], 95% (active). Further, the results for the inhibition in test [2] and in test [3] were 29% and -6%, respectively. Also, the outcome in test [5], in test [6], in test [7] and in test [8] was inactive.
